This is a sample that favours compounds with a hit; in the whole collection about 2.3% have one here.
M1 ag: agonists of human M1 muscarinic receptor; P11229; CHO-K1 hM1, Fluo-8 calcium fluorescence, agonist mode; 0% DMSO, 100% acetylcholine EC100; activation, % at 3 µM; 360,000 tested, 0.33% active; AID 588814;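 active means activation above the run's mean compound activation plus 3 SD, cut at about 16% in these data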;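 further: peak over basal fluorescence ratio within a 140 s kinetic read after compound addition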
Target sequence (P11229 whole entry, looked up): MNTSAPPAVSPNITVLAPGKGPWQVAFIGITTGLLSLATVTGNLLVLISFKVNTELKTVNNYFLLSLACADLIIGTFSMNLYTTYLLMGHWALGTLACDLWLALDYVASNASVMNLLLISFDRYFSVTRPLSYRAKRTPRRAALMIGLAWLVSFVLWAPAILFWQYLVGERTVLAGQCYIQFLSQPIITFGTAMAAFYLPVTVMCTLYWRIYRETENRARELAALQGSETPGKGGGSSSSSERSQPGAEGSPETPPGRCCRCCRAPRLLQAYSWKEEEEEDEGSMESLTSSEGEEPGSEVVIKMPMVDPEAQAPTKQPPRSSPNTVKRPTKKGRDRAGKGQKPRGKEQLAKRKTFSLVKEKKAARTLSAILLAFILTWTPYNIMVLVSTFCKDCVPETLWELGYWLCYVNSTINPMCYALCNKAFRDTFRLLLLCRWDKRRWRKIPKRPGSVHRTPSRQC
CHRM1 antagonist: antagonists of human M1 muscarinic receptor. inhibition, % at 3 µM. P11229. CHO-K1 hM1, Fluo-8 calcium fluorescence, ACh EC80 antagonist. 360,000 tested, 1.3% active. AID 588852;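 active means percent inhibition above its own plate's cutoff, namely the mean of that plate's compound wells plus 3 SD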;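 further: peak over basal fluorescence ratio during 140 s after agonist addition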
CHO-K1 Ca antag: nonselective inhibitor or artifact in parental CHO-K1 cells. AID 602250. inhibition, % at 3 µM. 360,000 tested, 0.6% active. ATP-induced calcium, Fluo-8 fluorescence;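 active means inhibition above a per-plate cutoff, the plate's mean sample inhibition plus 3 SD, cut at about 24% in these data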
CHRM1 PAM: positive allosteric modulators of human M1 muscarinic receptor; P11229; CHO-K1 hM1, Fluo-8 calcium fluorescence, ACh EC20; 0% = ACh EC20, 100% = maximal ACh; activation, % at 3 µM; 360,000 tested, 0.088% active; in the data active means activation above about 19%, passing the limit was not always enough
M1 PAM parental: counter-screen for M1 PAMs: effect in parental CHO-K1 cells; ATP EC20, Fluo-8 calcium fluorescence; 0% at ATP EC20, 100% at ATP max; activation, % at 3 µM; 360,000 tested, 0.02% active;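 active means activation above the run cutoff, the mean activation of all test compounds plus 3 SD, cut at about 40% in these data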;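 further: peak over basal fluorescence ratio in a 140 s read after ATP addition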
M1 ag parental: M1 agonist counterscreen hit in parental CHO-K1 cells | Fluo-8 calcium fluorescence; scaled to maximal ATP response, vehicle zero | activation, % at 3 µM | 360,000 tested, 0.48% active; in the data active means activation above about 15%;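 further: untransfected CHO-K1 host cells lacking M1 receptor as counterscreen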
Each line names hits and unclear results; the compound was inactive in the other large screens.

CCOC(=O)Cc1csc(NC(=O)c2ccncc2)n1	none
CC1CCN(CCc2nc3cc(NC(=O)NC4CCCCC4)ccc3n2C)CC1	CHRM1 antagonist 36
c1ccc(COc2ccc(Nc3ncnc4nc[nH]c34)cc2)cc1	CHO-K1 Ca antag 24
Cc1ccc(NC(=O)CSC2=C(C#N)C(c3ccco3)CC(=O)N2)cc1 (stereo unspecified)	none
CCOc1cc(C2C(C#N)=C(N)SC(N)=C2C#N)ccc1OCCN1CCOCC1	none
COc1cc2cc(CCOC(=O)c3ccco3)oc(=O)c2cc1OC	none
Cc1onc(-c2ccccc2)c1-c1nnc(CN2CCN(S(=O)(=O)c3ccccc3F)CC2)o1	none
COCCN=c1scc(-c2cc(OC)ccc2OC)n1/N=C/c1c[nH]c2ccccc12	M1 ag 16
O=C(Nc1cccc(Cl)c1)Nc1cc(S(=O)(=O)N2CCCCC2)ccc1Cl	CHRM1 antagonist 25, CHO-K1 Ca antag 38
CCCCNC(=O)C1(C)CCC(=O)N1c1cc(C(C)(C)C)nn1C (stereo unspecified)	CHO-K1 Ca antag 32.1
CCOCCCNC(=O)/C(C#N)=C/c1ccc([N+](=O)[O-])o1	none
CCN=C(NCC)SC1CC(=O)N(c2cccc(OC)c2)C1=O (stereo unspecified)	CHRM1 antagonist 32
Cc1cc(NC(=O)CCC(=O)N(CC(=O)NCC2CCCO2)c2cccc(F)c2)no1 (stereo unspecified)	none
C#Cc1ccc(NC(=O)C2(C)CCN2C(=O)Cc2ccc(C(C)C)cc2)cc1 (stereo unspecified)	none
CCN(CC)C1=CC2=CC(=C(C#N)C#N)CCC2CC1 (stereo unspecified)	M1 ag 230, CHRM1 antagonist 63, CHO-K1 Ca antag 67, M1 ag parental 99
CCOc1cc(/C=C(/C#N)c2nc3ccccc3[nH]2)ccc1OCc1ccc(C(=O)O)o1	none
CC1CCN(CCOCCOc2ccc(Br)cc2Cl)CC1	CHRM1 antagonist 45
N=C1c2ccccc2CN1c1ccc(S(=O)(=O)N2CCCCC2)cc1	CHRM1 antagonist 74
Cc1ccc(NS(=O)(=O)c2cc(Br)cnc2N)cc1C	CHRM1 antagonist 100
O=C(O)Cn1cc(C(=S)N2CCOCC2)c2ccccc21	CHRM1 PAM 27
CCOC(=O)N1CCC(NC(=O)c2cc(S(=O)(=O)N3CCCC3)cn2C)CC1	CHO-K1 Ca antag 26
CC1(c2ccc(OC(F)F)cc2)NC(=O)N(CC(=O)NC2CCCCC2)C1=O (stereo unspecified)	none
CCc1ccc(S(=O)(=O)NCc2ccc(C(=O)NCCN(Cc3ccccc3)C(C)C)cc2)cc1	CHRM1 antagonist 68
O=C(Nc1ccc(Cl)c(Cl)c1)c1cccc(S(=O)(=O)NCc2cccnc2)c1	CHO-K1 Ca antag 28.2, M1 ag parental 19.8
O=C(CN1CCN(Cc2ccc(Cl)cc2)C1=O)NCCCN1CCN(c2ccc(F)cc2)CC1	none
O=C(O)C1Cn2c(nc3c(c2=O)C2(CCCC2)Cc2ccccc2-3)S1 (stereo unspecified)	none
O=C1c2cc(Cl)ccc2-c2c(O)cc(Cl)cc21	CHRM1 antagonist 36
CCCCNc1c2c3c(cccc3n(C)c1=O)C(=O)c1ccccc1-2	M1 ag 141, CHRM1 antagonist 75, CHO-K1 Ca antag 69, M1 ag parental 123
O=C(Nc1ccc(N2CCOCC2)cc1)c1cccc(S(=O)(=O)N2CCCCC2)c1	none
Cc1ccc(C2(C)NC(=O)N(CC(=O)N3CCc4ccccc43)C2=O)cc1 (stereo unspecified)	M1 ag 29, M1 ag parental 20
O=C(Nc1ccccc1)SC1CCCCC1	none
CCOc1ccc(CCN2C(=O)C(=O)N([C@@H](Cc3ccccc3)CN3CCC[C@H]3CN3C(=O)C(=O)NC[C@@H]3Cc3ccccc3)C[C@@H]2Cc2ccccc2)cc1	none (no result: M1 ag, CHRM1 antagonist, CHRM1 PAM)
CC(=O)c1cccc(NC(=O)c2cccc3c(-c4cccc(C(N)=O)c4)coc23)c1	none
CCN(CC)C(CNC(=O)c1cc(=O)[nH]c2ccccc12)c1ccccc1Cl (stereo unspecified)	CHRM1 antagonist 55
CC(C)(O)C#Cc1ccc([C@@H]2C[C@H]3CN(c4ccccc4)C(=O)[C@]34CCCN24)s1	CHRM1 antagonist 42
O=C(NC1CCCCC1)c1cc(N2C(=O)CCC2=O)ccc1Cl	none
Cc1ccc(C(C)C)c(OCCCN(C)Cc2ccccc2)c1	CHRM1 antagonist 59
COc1cc(C)ccc1OCc1cc(C(=O)N2C[C@H]3CC[C@H]2C3)no1	none

Screening results as filed in PubChem.
